Reference: PubChem BioAssay (NCI)
This is part of a sample that, as a whole, favours compounds with a hit. Of some 79,000 tested, about 15% had one in any assay. No stated cut-off is given here; in the data, active means growth inhibition above about 70%; inactive means the rest.

Legend:
[1] = NCI Yeast Anticancer Drug Screen. Data for the rad50 strain (AID 155);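 further: 0% = growth of vehicle-only cultures of the same strain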; settings: S. cerevisiae rad50 strain growth inhibition; at 50.0 µM; hits give high values
In short: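 Growth of the mutant yeast was measured after compound exposure and referenced to vehicle-treated cultures.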

[2] = NCI Yeast Anticancer Drug Screen. Data for the mec2-1 strain (AID 157); settings: S. cerevisiae mec2-1 strain, at 50.0 µM, hits give high values
In short: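 Readout is yeast growth inhibition, normalised to vehicle-treated controls, in the mec2-1 strain exposed to compound.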

[3] = NCI Yeast Anticancer Drug Screen. Data for the sgs1 mgt1 strain (AID 161);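 further: 0% = growth of cultures given vehicle only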; settings: S. cerevisiae sgs1 mgt1 strain, at 50.0 µM, hits give high values
In short: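 Growth of a repair-deficient yeast mutant was monitored after compound treatment and expressed as inhibition relative to vehicle-treated cultures.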

[4] = NCI Yeast Anticancer Drug Screen. Data for the cln2 rad14 strain (AID 165);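 further: 0% = growth equal to vehicle treated cultures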; settings: S. cerevisiae cln2 rad14 strain, at 50.0 µM, hits give high values
In short: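 Relative to vehicle controls, growth inhibition of compound-treated cln2 rad14 yeast was recorded.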

[5] = NCI Yeast Anticancer Drug Screen. Data for the bub3 strain (AID 167); settings: S. cerevisiae bub3 mutant strain, at 50.0 µM, hits give high values
In short: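 Whole-cell yeast assay. The mutant strain was incubated with compounds, and growth inhibition was determined by comparison with vehicle-treated cells.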

[6] = NCI Yeast Anticancer Drug Screen. Data for the mlh1 rad18 strain (AID 175); settings: S. cerevisiae mlh1 rad18 strain growth inhibition; at 50.0 µM; hits give high values
In short: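 Test agents were incubated with a yeast strain of defined genotype (DNA damage repair defect). Inhibition of growth was derived by comparison with vehicle-exposed cultures.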

Measured: growth inhibition

CCCCS(=O)(=O)CCCC
inactive: [1] 18.5% | [2] 0.9% | [3] -10.2% | [4] 0.6% | [5] -1.3% | [6] 22.9%

CCOC(=O)C(=CNC(=S)c1ccncc1)C(=O)OCC
inactive: [1] -41.6% | [2] -64.5% | [3] -25.8% | [4] 18.9% | [5] -6.6% | [6] -36%

CCOC(=O)C1C(=O)N(O)c2cnccc21 (stereo unspecified)
inactive: [1] -1.9% | [2] -16.6% | [3] -12.5% | [4] -12.2% | [5] 15% | [6] 8.35%

Cc1c(-c2ccc(N)cc2)c(=O)oc2cc(O)ccc12
inactive: [1] -8.65% | [2] -11.1% | [3] -2.2% | [4] 33% | [5] 8.1% | [6] 8.55%

COc1ccc(C)cc1NC(=O)/C=C/c1ccccc1
inactive: [1] 1.6% | [2] -6.6% | [3] -6.5% | [4] 16.2% | [5] 30.8% | [6] -7.65%

O=C(Nc1ccc(NC(=O)Nc2cc(C(F)(F)F)ccc2Oc2ccc(Cl)c(Cl)c2)cc1)Nc1cc(C(F)(F)F)ccc1Oc1ccc(Cl)c(Cl)c1
inactive: [1] -28.2% | [2] -45.4% | [3] -13.4% | [4] -23.2% | [5] -35.1% | [6] -19.7%

COc1ccc(C)cc1Sc1ccc(C)cc1[N+](=O)[O-]
inactive: [1] -6.2% | [2] -6.7% | [3] -3.2% | [4] -27.5% | [5] 10% | [6] -22.9%

Cc1nn(-c2ccccc2)nc1C(=O)Nc1ccc2[nH]ncc2c1
inactive: [1] -39.2% | [2] -48.1% | [3] -8.95% | [4] -15.8% | [5] -22.9% | [6] -24.6%

O=C(O)C(Cc1ccccc1)c1ccc(Cl)cc1 (stereo unspecified)
inactive: [1] 38.1% | [2] 27.3% | [3] 43.1% | [4] 20.6% | [5] 41.8% | [6] 25.9%

CC(O)C([NH-])C(=O)O.CC([NH-])C(=O)O.[Cu+2] (stereo unspecified)
inactive: [1] 26.6% | [2] 15.7% | [3] 6.95% | [4] 12.7% | [5] 13.3% | [6] 15.4%

CN(C)C=NC1CC(C)(C)NC(C)(C)C1
inactive: [1] -18.2% | [2] 2.2% | [3] 3.1% | [4] -49.1% | [5] 13.2% | [6] -12.9%

Nc1ccnn2c(-c3ccccc3)nnc12
inactive: [1] -0.55% | [2] 1.85% | [3] -5.7% | [4] 4.25% | [5] 12.4% | [6] 2.35%

CCc1ccccc1NC(=O)C1=C(C)NC(C)=C(C(=O)Nc2ccccc2CC)C1c1ccc2c(c1)OCO2
inactive: [1] -9.35% | [2] 3.6% | [3] -2.4% | [4] -7.8% | [5] -0.75% | [6] -4%

c1ccc2c(c1)NC1(CCCCC1)S2
inactive: [1] 5.35% | [2] -13.1% | [3] 39.5% | [4] 11.6% | [5] 5% | [6] 11.9%

O=NNc1ccnc(-c2cc(NN=O)ccn2)c1
inactive: [1] 22.2% | [2] 16.4% | [3] 6.3% | [4] -0.9% | [5] -12.5% | [6] 34%

COc1ccc(/C(Cl)=C(\CNc2ccccn2)c2ccccc2)cc1OC
inactive: [1] -14.4% | [2] -21.9% | [3] -39.9% | [4] -22.7% | [5] 2.3% | [6] -34.1%

CC1(C)OC2C(=O)C3COC(O3)C2O1 (stereo unspecified)
inactive: [1] -10.7% | [2] -0.25% | [3] -25.1% | [4] -36% | [5] 0% | [6] 5.8%

O=S(=O)(NCCBr)c1ccccc1
inactive: [1] -1.5% | [2] 2.45% | [3] -8.9% | [4] 11.6% | [5] -2% | [6] 2.05%

O=C(Nc1ccc(C2=NCCN2)cc1)c1ccc(C(=O)Nc2ccc(C3=NCCN3)cc2)cc1
inactive: [1] -3.1% | [2] 7.45% | [3] 0.95% | [4] 2% | [5] 9.4% | [6] -19.6%

C=C(C)COc1c(C)c(C)c(OCC(C)C)c(C)c1C
inactive: [1] -4.35% | [2] 9.75% | [3] -0.75% | [4] -8.75% | [5] 3.2% | [6] -10.9%

CC(C)(CCN)[N+](=O)[O-]
inactive: [1] -5.15% | [2] 9.15% | [3] 17.9% | [4] -88.3% | [5] 5.55% | [6] -2.5%

CC(=O)OC1CC2C(CCC3CC(C(C)=O)CCC32C)C2CCC(/C(C)=C/C=C(c3ccccc3)c3ccccc3)C12C (stereo unspecified)
inactive: [1] 19.6% | [2] 3.1% | [3] 7.35% | [4] -9.4% | [5] -3.05% | [6] 2.6%

N#CCCN(CCC#N)c1ccc(/C=C2\N=C(c3cc([N+](=O)[O-])ccc3Cl)N(NC(=O)CC(=O)Nc3ccccc3Cl)C2=O)cc1
inactive: [1] -31% | [2] -28.1% | [3] -13.8% | [4] 2.5% | [5] 1.65% | [6] -18.3%

Cc1cc(C)c(Br)c(C)c1C
inactive: [1] -17.4% | [2] 4.15% | [3] -9.95% | [4] -53.4% | [5] 8.5% | [6] -22.7%

N#CC1CNC(=S)N=C1c1ccccc1 (stereo unspecified)
inactive: [1] 11.5% | [2] 17.8% | [3] 17.9% | [4] -74.6% | [5] 0.9% | [6] 12.1%

Cc1ccc2c(O)c3c(cc2c1O)C(=O)c1ccccc1C3=O
inactive: [1] 30.2% | [2] 0.75% | [3] 20.4% | [4] 21.3% | [5] -0.85% | [6] 31.2%

Cc1ccc([N+](=O)[O-])cc1NC(=O)C(=O)C(C(=O)c1ccccc1F)C1OC(=O)c2ccccc21 (stereo unspecified)
inactive: [1] -3.1% | [2] 5.7% | [3] -14.4% | [4] 13.1% | [5] -1.1% | [6] -1.9%

Cn1c(=O)c2c(no[n+]2[O-])c2ccccc21
inactive: [1] 18.1% | [2] 15.7% | [3] 8.05% | [4] 14.1% | [5] 21.1% | [6] 22.4%

O=C(Cl)c1cccc2c([N+](=O)[O-])cccc12
inactive: [1] -4.45% | [2] 2.95% | [3] -2.35% | [4] -44% | [5] -1.4% | [6] 11.8%

O=[N+]([O-])c1ccc2nc(-c3ccccc3[N+](=O)[O-])[nH]c2c1
inactive: [1] 0.2% | [2] 0.85% | [3] 2.5% | [4] -49.5% | [5] -7.35% | [6] -5.15%

N=C1CCCS1
inactive: [1] -7.05% | [2] -2.35% | [3] -7.1% | [4] -6.3% | [5] -49.5% | [6] -4.7%

CCCCC(CC)COC(=O)Cc1ccccc1 (stereo unspecified)
inactive: [1] 17.3% | [2] 17.1% | [3] 15.8% | [4] -5.85% | [5] 40.1% | [6] 34.7%

O=[N+]([O-])c1ccc(C2=NOC3COC4C=CC=CC4OCC23)cc1 (stereo unspecified)
inactive: [1] -3.4% | [2] -29.7% | [3] 11.1% | [4] -2.55% | [5] 5.95% | [6] -7.5%

COc1ccc(C)cc1NC(=O)c1c(Br)c(Br)c(Br)c(Br)c1C(=O)O
inactive: [1] 4.25% | [2] -11.1% | [3] 10.4% | [4] 12.8% | [5] 6.8% | [6] 10.8%

Nc1ccn(C2OC(COP(=O)(O)O)C(O)C2O)c(=O)n1 (stereo unspecified) (tested in a mixture with another compound)
inactive: [1] -3.8% | [2] -4.25% | [3] -0.75% | [4] -44.4% | [5] 1.15% | [6] 14.1%

Cc1ccc(N(C(=O)CC(=O)N/N=C/c2ccccc2O)C(=O)c2ccccc2)cc1
inactive: [1] -6.55% | [2] -16.8% | [3] -2.05% | [4] 8.2% | [5] -27.1% | [6] -10.8%

CN1CCN(CCCNN)CC1
inactive: [1] 2.05% | [2] -17.1% | [3] -17.6% | [4] 3.55% | [5] -70.6% | [6] -30.1%

O=C(c1ccccc1)c1cccnc1
inactive: [1] -10.6% | [2] -18.3% | [3] -17.4% | [4] -25.1% | [5] -45.2% | [6] -35.4%

C=CCc1cc2c(cc1COC(C)=O)OCO2
inactive: [1] -35.7% | [2] -17.9% | [3] -15.4% | [4] -36.5% | [5] -10.6% | [6] -28%

CC(=O)N1CN2C(=O)CCC2c2cc(C)ccc21 (stereo unspecified)
inactive: [1] 10.1% | [2] 14.9% | [3] -2.65% | [4] 7.8% | [5] 0.95% | [6] -57.4%

CC(C)CC1OCC(C)(C)CO1
inactive: [1] -0.6% | [2] -12.4% | [3] -11.3% | [4] -7.05% | [5] -7.9% | [6] -9.8%
